The text below walks through data of PubChem BioAssay (NCATS).

In assay [1] the target is Cytochrome P450 1A2 (Homo sapiens) (UniProt P05177). The experiment in a line: p450-cyp1a2 (AID 410; calls by dose curve; also: potency is read from the fitted curve at half-maximal effect). The essentials:
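Luminescent readout of luciferin formed from Luciferin-ME by human CYP1A2; data normalized against complete inhibition by 57 uM furafylline. Enzyme 20nM, substrate 100uM at Km, 100mM KPO4 buffer, 60 min reaction at room temperature.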

Assay [2] is described as follows: NFAT Signaling Pathway (AID 444; active = well fitted curve in either direction with a large enough effect, not every such curve was filed as active;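 also: carbachol stimulus at about its EC50 of 1 µM final; % is scaled to controls: 0 for no effect and ±100 for the full control effect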). The following applies: Jurkat NFAT-bla M1, carbachol, beta-lactamase ratio, 5 h; at 17.2 µM (top of the series) unless noted. The essentials:
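Jurkat cells with NFAT-driven β-lactamase reporter and co-expressed M1 receptor, stimulated with carbachol (final 1 uM, ~EC50), compound titration, 5 h at 37 °C. CCF4 loaded 1 h at RT; 460/530 nm ratio gave %activity and AC50.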

Assay [3] in a line: Stat Signaling Pathway (AID 446; active = well fitted curve in either direction with a large enough effect, not every such curve was filed as active;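 also: ME-180 cervical cancer cells given 40 pM IL-6 alongside compound; SIE-controlled beta-lactamase reporter measured as 460/530 nm FRET emission ratio; % is scaled to controls: 0 for no effect and ±100 for the full control effect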). The following applies: ME-180 SIE beta-lactamase reporter, IL-6 stimulated, 5 h; at 17.2 µM (top of the series) unless noted. In a few lines: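 ME-180 cells carrying a SIE-driven beta-lactamase reporter are stimulated with 40 pM IL-6 for 5 h at 37C in the presence of compound. The 460/530 nm FRET substrate ratio is read after 2.5 h at RT. Data are normalised to 300 pM IL-6 and to 125 nM JAK inhibitor controls.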

Assay [4] addresses Glucocorticoid receptor (Homo sapiens) (UniProt P04150). The assay can be described thus: GR-GFP Redistribution (AID 450;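 active = compounds whose dose series gives a full or clear partial fitted curve of increased nuclear translocation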; also: potency is read from the fitted curve at half-maximal effect).
The target is the same in assay [5]. The assay can be described thus: GR-EFC Redistribution (AID 451; calls by dose curve; also: potency is read from the fitted curve at half-maximal effect). The following applies: CHO-K1 GR-EFC translocation, beta-gal luminescence, 2 h. In a few lines:
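CHO-K1 cells expressing nuclear EA and GR-ED fragments of b-gal; compounds titrated up to 46 uM final, 2 h at 37 C. GR nuclear translocation read as complemented b-gal luminescence after 1 h RT detection.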

Assay [6] addresses Mitogen-activated protein kinase 10 (Mus musculus) (UniProt Q61831). The assay can be described thus: JNK3 AlphaScreen Assay (AID 530; active = well fitted curve in either direction with a large enough effect, not every such curve was filed as active;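 also: kinase came from lysate of stimulated human HepG2 cells; signal reports phosphorylation of biotinylated GST-cJun 1-79 at Ser73 with 10 µM ATP; % is scaled to controls: 0 for no effect and ±100 for the full control effect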). In a few lines:
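Pre-activated (IL-1β/TNFα) JNK3 in HepG2 lysates phosphorylates biotin-GST-cJun(1-79), 10 uM ATP; anti-phospho-cJun(Ser73) AlphaScreen read at room temperature, pH 7.6 Tris buffer. Compounds pre-incubated 15 min as titrations.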

In assay [7] the target is Cytochrome P450 3A4 (Homo sapiens) (UniProt P08684). The assay can be described thus: qHTS Assay for Inhibitors and Substrates of Cytochrome P450 3A4 (AID 884). Also: potency is read from the fitted curve at half-maximal effect; nearly all actives have a fitted effect of over 50% in size. In a few lines: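 20 nM human CYP3A4 with 25 uM Luciferin-PPXE (at KM) in 200 mM KPO4, preincubated 10 min with compound; NADPH regeneration started a 60 min RT reaction. Luciferin detected by luminescence, normalized to 57 uM ketoconazole as full inhibition.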
On the technique in general: Quantitative high-throughput screening tests each substance at several concentrations.

Assay [8] has the same target. The assay can be described thus: qHTS Assay for Activators of Cytochrome P450 3A4 (AID 885). Also: nearly all actives have a fitted effect of over 65% in size. In a few lines:
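Human CYP3A4 (20 nM) with Luciferin-PPXE at 25 uM (its KM) in 200 mM KPO4; 10 min compound preincubation, then NADPH regeneration and 60 min reaction at RT. Luciferin read by luminescence; normalized to 57 uM ketoconazole full inhibition.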

In assay [9] the target is Cytochrome P450 2C19 (Homo sapiens) (UniProt P33261). The experiment in a line: qHTS Assay for Inhibitors and Substrates of Cytochrome P450 2C19 (AID 899). Also: potency is read from the fitted curve at half-maximal effect; nearly all actives have a fitted effect of over 60% in size. In a few lines: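 5 nM human CYP2C19 with 10uM Luciferin-H EGE (at KM) in 50mM KPO4, compound preincubated 10 min at 37C, then NADPH regeneration for 60 min at 37C. Luciferin read by luminescence after detection reagent; normalized to 57uM ketoconazole as full inhibition.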

Assay [10] is described as follows: Confirmation and Secondary Assay for Modulators of Hemoglobin Beta Chain Splicing at IVS2 654 locus (AID 910).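 Also: HeLa cells stably carrying EGFP split by mutant beta-globin IVS2-654 intron; % of control where 0% means no effect.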 In a few lines: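 HeLa cells stably expressing EGFP interrupted by β-globin IVS2-654 intron, seeded overnight in Opti-MEM/2% FCS, then treated 2 days at 37 °C. Restored splicing read as total peak GFP intensity per well by laser scanning cytometry (488 nm excitation, 500–520 nm emission); 500 nM antisense PNA as control.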

The target in assay [11] is 3',5'-cyclic-AMP phosphodiesterase 4B (Homo sapiens) (UniProt Q07343). The experiment in a line: qHTS Assay for Inhibitors of PDE-IV (AID 607; active = well fitted activation curve with a large enough effect in the main read-out, with a control signal flat, not every such curve was filed as active; also: % of control where 0% means no effect). The essentials:
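HEK293 ACTOne cells with CNG channel (1000/well), endogenous PDE4; membrane potential dye, compounds up to 22.9 uM final. Fluorescence Ex 535/Em 590; RO 20-1724 (100 uM final) as reference.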

Assay [12] concerns the target Guanine nucleotide-binding protein G(i) subunit alpha-1 (Homo sapiens) (UniProt P63096). The assay can be described thus: qHTS Assay for Inhibitors of RGS12 GoLoco Motif Activity (Green Fluorophore) (AID 879).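 Also: 0% = labeled peptide with Gαi1 and full inhibition = labeled peptide alone without protein; negative values mean loss of peptide binding seen as reduced polarization.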 In a few lines:
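Fluorescence polarization assay: 50 nM Gαi1 with 10 nM FITC-labeled RGS12 GoLoco peptide in 10 mM Tris pH 7.5, 150 mM NaCl, 0.1 mM GDP, 0.05% NP40, 10 min at room temperature with compound.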

Assay [13] concerns the target Cytochrome P450 2C9 (Homo sapiens) (UniProt P11712). The assay can be described thus: qHTS Assay for Inhibitors and Substrates of Cytochrome P450 2C9 (AID 883). Also: potency is read from the fitted curve at half-maximal effect; nearly all actives have a fitted effect of over 60% in size. The essentials:
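Human CYP2C9 (10nM) with Luciferin-H at 100uM (its KM) in 25mM KPO4; compound preincubated 10 min at 37C, then NADPH regeneration for 60 min at 37C. Luciferin read by luminescence after detection reagent; normalized to 57uM sulphaphenazole as full inhibition.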

Assay [14] can be described thus: qHTS Assay for Identification of Small Molecule Antagonists for NFkB Signaling Pathway (AID 895; active = well fitted inhibition curve with a large enough effect in the signal ratio, with a control signal flat, not every such curve was filed as active; the % refers to the signal ratio; also: potency is read from the fitted curve at half-maximal effect). In a few lines: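 ME-180 NFkB-bla cells (beta-lactamase under NFkB response element), plated overnight, treated with compound then 10 pM TNF alpha (about EC50) for 5 hrs at 37 C. LiveBLAzer FRET read at 460/530 nm emission, 405 nm excitation.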
Assay [15] in a line: qHTS Assay for Identification of Small Molecule Agonists for Thrombopoietin (TPO) Signaling Pathway (AID 917). Also: % is scaled to controls: 0 for no effect and ±100 for the full control effect. The essentials:
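Activators of TPO signaling were sought in murine Ba/F3 cells transfected with the human receptor, using a luciferase gene driven by the Glycoprotein IIb promoter; 24-hr compound exposure at 37 C alongside 26 pM TPO, in IL-3-free medium.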

Assay [16] deals with Pyruvate kinase (Leishmania mexicana) (UniProt Q27686). The assay can be described thus: qHTS Validation Assay for Inhibitors of Leishmania Mexicana Pyruvate Kinase (AID 945).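 Also: 0% = DMSO only neutral control wells.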 The essentials: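 Mutant LmPYK (E451W), 0.2 nM, plus 0.5 mM PEP and 0.1 mM ADP in 50 mM imidazole pH 7.2 containing 0.01% Tween 20 and 0.05% BSA. Incubated 1 h at room temperature; luminescence via PKLight, normalized to DMSO.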

The target in assay [17] is Pyruvate kinase PKM (Homo sapiens) (UniProt P14618). The experiment in a line: qHTS Assay for Activators of Human Muscle Pyruvate Kinase (AID 954; active = well fitted curve in the direction sought with a large enough effect, not every such curve was filed as active;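 also: 0% = uninhibited enzyme and -100% = no enzyme or full thiadiazolimine inhibition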). The essentials:
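Purified human PKM2 (0.1 nM) with 0.5 mM PEP (Km) and 0.1 mM ADP in 50 mM imidazole pH 7.2, KCl, MgCl2, 1 h at room temperature; ATP formed read by coupled luciferase luminescence. Normalized to no-enzyme/110 uM thiadiazolimine inhibition; 0.3 nM enzyme column for activation.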

In assay [18] the target is Alpha-galactosidase A (Homo sapiens) (UniProt P06280). The experiment in a line: Counterscreen for Glucocerebrosidase Inhibitors: qHTS Assay for Human alpha-Galactosidase at pH 4.5 (AID 992). Also: 0% is about no effect. The essentials:
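Human enzyme (2 nM) with 80 uM 4-methylumbelliferyl alpha-D-galactopyranoside in 50 mM citric acid, 0.005% Tween-20, pH 4.5, 20 min at room temperature. Compounds 0.7 nM–77 uM; fluorescence Ex 365/Em 440 after pH 10 stop; AC50 from Hill fits.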
Background: A counterscreen serves to expose hits that act by an unwanted route or on another target.

For assay [19], the target named is alpha-glucosidase (Oryza sativa, rice) (UniProt Q653V4). The assay can be described thus: Counterscreen for Glucocerebrosidase Inhibitors: qHTS Assay for Rice alpha-Glucosidase at pH 5.0 (AID 997).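 Also: 0% = full activity with enzyme and -100% = basal without enzyme.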 In a few lines: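 Rice alpha-glucosidase (4 nM final) with 400 uM 4-methylumbelliferyl-alpha-D-glucopyranoside in citrate buffer pH 5.0, 20 min at room temperature, stopped at pH 10; fluorescence 365/440 nm, compounds 0.7 nM–77 uM, AC50 from Hill fits.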

SMILES strings stand for the structures. A number with no mark means an inactive call. Results filed as inconclusive are left out. Active and inactive are the calls of the source. Unless noted, calls follow the shape of the dose curve; as a rule, active = well fitted curve in the direction sought with a large enough effect; inconclusive = small, poorly fitted or top-dose-only effect, or another doubt; inactive = no such curve, though single readings can be large; an effect the other way counts as inactive or inconclusive.

Cytochrome P450 3A4 (Homo sapiens), sequence (P08684 whole entry, looked up): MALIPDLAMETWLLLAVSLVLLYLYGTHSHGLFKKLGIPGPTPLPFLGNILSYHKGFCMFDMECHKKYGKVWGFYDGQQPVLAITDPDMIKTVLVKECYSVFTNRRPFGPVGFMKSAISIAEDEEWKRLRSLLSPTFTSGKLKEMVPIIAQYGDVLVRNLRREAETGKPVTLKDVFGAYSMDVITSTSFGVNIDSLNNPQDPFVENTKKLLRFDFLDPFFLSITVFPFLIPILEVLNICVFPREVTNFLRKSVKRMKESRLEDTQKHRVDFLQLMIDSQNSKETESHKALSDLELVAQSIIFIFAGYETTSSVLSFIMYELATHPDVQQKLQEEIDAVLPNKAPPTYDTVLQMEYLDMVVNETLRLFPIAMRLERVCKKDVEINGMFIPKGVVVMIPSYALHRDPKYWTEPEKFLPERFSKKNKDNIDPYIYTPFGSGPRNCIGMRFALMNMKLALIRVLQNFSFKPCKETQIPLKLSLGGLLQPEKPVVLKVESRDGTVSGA
Glucocorticoid receptor (Homo sapiens), sequence (P04150 whole entry, looked up): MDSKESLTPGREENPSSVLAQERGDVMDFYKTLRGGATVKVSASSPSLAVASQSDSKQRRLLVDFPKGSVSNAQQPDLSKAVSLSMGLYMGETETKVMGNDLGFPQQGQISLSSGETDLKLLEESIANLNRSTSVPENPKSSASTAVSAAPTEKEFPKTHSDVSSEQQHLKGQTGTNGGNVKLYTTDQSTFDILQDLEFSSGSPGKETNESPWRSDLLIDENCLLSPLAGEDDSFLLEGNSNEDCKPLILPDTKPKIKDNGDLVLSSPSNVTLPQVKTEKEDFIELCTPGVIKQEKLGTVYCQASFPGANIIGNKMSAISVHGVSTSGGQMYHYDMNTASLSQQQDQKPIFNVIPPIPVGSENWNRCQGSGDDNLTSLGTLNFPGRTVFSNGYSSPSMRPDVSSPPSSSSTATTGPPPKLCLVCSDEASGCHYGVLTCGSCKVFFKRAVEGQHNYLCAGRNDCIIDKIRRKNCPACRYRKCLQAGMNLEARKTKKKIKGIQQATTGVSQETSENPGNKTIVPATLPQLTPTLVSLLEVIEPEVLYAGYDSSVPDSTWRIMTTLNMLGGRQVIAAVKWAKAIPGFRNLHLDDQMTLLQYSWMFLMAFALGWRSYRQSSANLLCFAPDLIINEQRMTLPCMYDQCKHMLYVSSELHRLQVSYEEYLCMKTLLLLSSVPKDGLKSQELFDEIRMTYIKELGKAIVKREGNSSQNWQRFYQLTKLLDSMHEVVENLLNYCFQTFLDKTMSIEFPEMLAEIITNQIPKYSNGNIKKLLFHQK
Cytochrome P450 1A2 (Homo sapiens), sequence (P05177 whole entry, looked up): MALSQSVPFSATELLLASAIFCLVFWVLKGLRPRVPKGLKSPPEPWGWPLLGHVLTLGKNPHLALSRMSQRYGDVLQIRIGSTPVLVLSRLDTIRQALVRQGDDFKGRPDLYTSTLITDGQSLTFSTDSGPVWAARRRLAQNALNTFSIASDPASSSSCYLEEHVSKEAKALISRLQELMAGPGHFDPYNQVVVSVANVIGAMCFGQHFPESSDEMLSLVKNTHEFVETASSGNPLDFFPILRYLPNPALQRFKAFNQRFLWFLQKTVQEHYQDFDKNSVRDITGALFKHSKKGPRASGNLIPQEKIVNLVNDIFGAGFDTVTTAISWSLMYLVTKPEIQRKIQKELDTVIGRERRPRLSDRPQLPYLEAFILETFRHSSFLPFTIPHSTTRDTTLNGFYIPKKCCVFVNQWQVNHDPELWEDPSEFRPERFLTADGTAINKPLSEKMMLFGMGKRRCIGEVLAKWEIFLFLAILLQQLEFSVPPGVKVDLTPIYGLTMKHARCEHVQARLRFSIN
Cytochrome P450 2C19 (Homo sapiens), sequence (P33261 whole entry, looked up): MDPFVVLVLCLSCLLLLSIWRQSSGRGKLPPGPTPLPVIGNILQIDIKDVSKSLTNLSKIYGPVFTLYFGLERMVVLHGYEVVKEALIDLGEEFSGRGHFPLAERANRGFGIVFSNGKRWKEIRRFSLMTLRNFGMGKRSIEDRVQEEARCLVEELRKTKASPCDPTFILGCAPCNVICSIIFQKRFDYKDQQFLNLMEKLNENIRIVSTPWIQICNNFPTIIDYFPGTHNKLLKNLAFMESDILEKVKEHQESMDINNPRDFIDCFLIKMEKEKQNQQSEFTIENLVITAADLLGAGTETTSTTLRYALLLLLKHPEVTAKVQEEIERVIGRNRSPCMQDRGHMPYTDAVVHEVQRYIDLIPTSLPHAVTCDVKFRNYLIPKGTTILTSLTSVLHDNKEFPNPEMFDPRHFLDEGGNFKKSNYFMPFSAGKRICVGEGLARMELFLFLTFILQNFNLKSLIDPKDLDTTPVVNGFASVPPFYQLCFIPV
Pyruvate kinase PKM (Homo sapiens), sequence (P14618 whole entry, looked up): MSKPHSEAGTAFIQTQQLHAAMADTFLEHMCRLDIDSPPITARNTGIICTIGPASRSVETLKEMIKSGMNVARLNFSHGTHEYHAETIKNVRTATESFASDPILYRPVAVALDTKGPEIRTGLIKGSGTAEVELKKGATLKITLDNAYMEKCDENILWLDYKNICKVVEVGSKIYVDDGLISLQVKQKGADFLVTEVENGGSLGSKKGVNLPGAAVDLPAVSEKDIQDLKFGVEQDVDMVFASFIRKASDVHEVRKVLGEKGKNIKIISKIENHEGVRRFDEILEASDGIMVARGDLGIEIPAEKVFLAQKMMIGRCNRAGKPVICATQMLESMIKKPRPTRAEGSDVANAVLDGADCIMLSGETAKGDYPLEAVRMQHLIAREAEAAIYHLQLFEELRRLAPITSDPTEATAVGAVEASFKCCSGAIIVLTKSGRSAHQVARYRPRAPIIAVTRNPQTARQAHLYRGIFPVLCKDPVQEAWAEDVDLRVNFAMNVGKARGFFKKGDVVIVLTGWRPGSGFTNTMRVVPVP
Alpha-galactosidase A (Homo sapiens), sequence (P06280 whole entry, looked up): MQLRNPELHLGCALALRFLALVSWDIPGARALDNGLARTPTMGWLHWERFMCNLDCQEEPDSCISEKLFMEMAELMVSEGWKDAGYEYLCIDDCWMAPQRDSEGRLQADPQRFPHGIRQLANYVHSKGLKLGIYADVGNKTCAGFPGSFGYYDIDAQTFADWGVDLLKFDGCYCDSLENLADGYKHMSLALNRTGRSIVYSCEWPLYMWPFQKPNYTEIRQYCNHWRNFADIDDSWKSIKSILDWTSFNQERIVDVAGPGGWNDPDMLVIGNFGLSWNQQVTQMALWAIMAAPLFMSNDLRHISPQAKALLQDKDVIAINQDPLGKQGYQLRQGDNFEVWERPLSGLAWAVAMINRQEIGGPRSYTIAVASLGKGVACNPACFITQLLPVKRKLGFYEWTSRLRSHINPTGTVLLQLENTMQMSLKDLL
Pyruvate kinase (Leishmania mexicana), sequence (Q27686 2-499 E452W): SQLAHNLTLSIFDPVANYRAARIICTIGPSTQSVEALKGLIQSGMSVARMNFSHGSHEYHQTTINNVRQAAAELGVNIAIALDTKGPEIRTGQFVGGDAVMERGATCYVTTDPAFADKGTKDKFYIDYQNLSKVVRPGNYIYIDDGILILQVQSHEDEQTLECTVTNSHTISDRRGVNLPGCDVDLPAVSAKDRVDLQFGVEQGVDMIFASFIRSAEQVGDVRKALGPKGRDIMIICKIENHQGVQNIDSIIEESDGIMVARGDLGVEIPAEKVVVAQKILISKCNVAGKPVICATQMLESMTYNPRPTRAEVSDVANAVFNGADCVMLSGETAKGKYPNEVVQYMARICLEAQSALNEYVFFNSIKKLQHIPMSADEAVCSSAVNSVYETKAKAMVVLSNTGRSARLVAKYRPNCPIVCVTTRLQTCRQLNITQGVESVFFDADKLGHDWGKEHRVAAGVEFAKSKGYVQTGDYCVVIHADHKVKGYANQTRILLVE
3',5'-cyclic-AMP phosphodiesterase 4B (Homo sapiens), sequence (Q07343 whole entry, looked up): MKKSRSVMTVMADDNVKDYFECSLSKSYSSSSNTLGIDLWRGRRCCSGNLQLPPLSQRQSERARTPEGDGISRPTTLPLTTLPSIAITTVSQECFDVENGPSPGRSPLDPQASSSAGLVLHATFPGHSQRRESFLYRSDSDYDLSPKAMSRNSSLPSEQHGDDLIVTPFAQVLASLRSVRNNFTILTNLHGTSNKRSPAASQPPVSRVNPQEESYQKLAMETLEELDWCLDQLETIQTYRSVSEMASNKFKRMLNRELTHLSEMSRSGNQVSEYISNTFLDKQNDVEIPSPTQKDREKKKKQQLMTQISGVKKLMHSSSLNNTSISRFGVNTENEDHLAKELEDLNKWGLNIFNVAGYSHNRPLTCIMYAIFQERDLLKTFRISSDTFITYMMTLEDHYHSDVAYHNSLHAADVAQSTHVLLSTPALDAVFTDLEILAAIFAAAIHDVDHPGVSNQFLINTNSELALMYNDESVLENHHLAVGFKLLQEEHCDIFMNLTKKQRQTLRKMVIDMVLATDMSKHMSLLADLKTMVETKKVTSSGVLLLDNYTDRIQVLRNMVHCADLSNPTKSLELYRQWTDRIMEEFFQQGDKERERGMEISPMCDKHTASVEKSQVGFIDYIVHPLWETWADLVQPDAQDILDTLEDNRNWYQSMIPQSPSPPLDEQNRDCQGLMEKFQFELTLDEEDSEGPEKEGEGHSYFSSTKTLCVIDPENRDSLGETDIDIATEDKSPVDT
Cytochrome P450 2C9 (Homo sapiens), sequence (P11712 whole entry, looked up): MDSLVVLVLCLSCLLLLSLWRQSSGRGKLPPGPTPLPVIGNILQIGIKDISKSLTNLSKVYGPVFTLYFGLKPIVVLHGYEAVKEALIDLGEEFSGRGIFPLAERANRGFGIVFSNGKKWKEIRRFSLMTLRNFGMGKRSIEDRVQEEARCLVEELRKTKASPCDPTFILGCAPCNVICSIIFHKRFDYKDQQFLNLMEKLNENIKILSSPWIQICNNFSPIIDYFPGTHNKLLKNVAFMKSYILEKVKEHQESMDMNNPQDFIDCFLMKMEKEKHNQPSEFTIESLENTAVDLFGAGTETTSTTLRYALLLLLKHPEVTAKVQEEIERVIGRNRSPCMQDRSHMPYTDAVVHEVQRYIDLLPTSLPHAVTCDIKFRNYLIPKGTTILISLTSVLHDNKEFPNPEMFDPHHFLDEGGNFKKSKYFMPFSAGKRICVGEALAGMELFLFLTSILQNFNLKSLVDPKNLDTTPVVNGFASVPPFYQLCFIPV

With `FC(F)(F)c1ccccc1-c1nc(Nc2ccncc2)c2ccccc2n1`, the Potency in assay [1] is 10 µM (active); in [4], > 46 µM; in assay [5], > 46 µM; in assay [7], 631 nM (active); in [9] it was 2 µM (active). For the same compound, the activity change, negative = inhibition in assay [2] was -8.21% [at 7.69 µM]. For the same compound, the activity, negative = inhibition in assay [3] is -14.6% [at 7.69 µM]. Further, the Potency result in [6], in assay [8] and in [10] was “inactive” each time.

As to `C#CCN1C(C)=C(C(=O)OC)[C@@H](c2cccc([N+](=O)[O-])c2)C(C(=O)OCC)=C1C`, the Potency is 12.6 µM (active) in assay [1]; > 46 µM in assay [4]; > 46 µM in assay [5]; 316 nM (active) in [13]; 3160 nM (active) in assay [7]; 3.55 µM (active) in assay [14]. In addition, the Potency in assay [9] was 5.01 µM (active). The activity, negative = inhibition in [3] is -3.77% [at 38 µM]. For the same compound, the Potency entry in assay [6], in assay [11], in [8], in [15] and in assay [16] was “inactive” each time. For the same compound, the result in assay [12], in assay [17], in assay [18] and in assay [19] was inactive.
